Compound activity (PubChem)
A selection: hits, their analogues and other compounds. The true share with any hit is near 4.7%.
HSF-1 act: HSF-1 activators, primary screen, NIH3T3-HGL cells, MG132 stress, luminescence, single point; NIH3T3-HGL HSF-1 luciferase reporter, 8 h; 100% = twice DMSO control signal; activation, % at 9 µM; 300,000 tested, 1.7% active; AID 504408, 2011;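 active means mean replicate activation of at least 50% with a set share of replicates each reaching 50%; inconclusive means only one of those two conditions met; inactive means mean below 50% and too few replicates reaching it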
EBV LMP1 NFkB: EBV LMP1-driven NF-kappaB luciferase reporter inhibitors, primary screen, cell-based, luminescence, single point; LMP1-induced NF-kappaB luciferase reporter cells; inhibition, % at 12.5 µM; 350,000 tested, 0.69% active; in the data active means inhibition above about 41%; inconclusive means no clear call, values can overlap the other calls
HSP90 refold inh: HSP90 inhibitors, primary screen, cell lysate, luminescence | Heat shock protein HSP 90 (rabbit reticulocyte lysate; luciferase refolding) | Rabbit reticulocyte lysate, luciferase refolding luminescence, 3 h | inhibition, % at 5.6 µM | 290,000 tested, 0.91% active;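 active means inhibition above the screen-wide mean plus 3 SD, computed separately per campaign, cut at about 16% in these data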;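 further: inhibitors lower the luminescence because luciferase stays unfolded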
TROY NFkB inh: inhibitors of TROY-driven NF-kB signaling, primary screen, Q293 LMP1-TROYcd cells, NF-kB luciferase, uHTS | Q293 LMP1-TROYcd NF-kB luciferase reporter, 4 h | inhibition, % at 10 µM | 360,000 tested, 0.98% active;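 active means compounds whose plate-normalised and pattern-corrected inhibition of the luciferase reporter signal at the single screening dose is 50% or more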
HSF1 inhib: HSF1 inhibitors in luciferase reporter cells, primary screen, cell-based, NIH3T3, luminescence. NIH3T3-HGL HSE-luciferase, MG132-induced, luminescence 8 h; hits give low values. activity change, negative = inhibition, % at 7.5 µM (by protocol). 300,000 tested, 0.77% active;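 active means more than half of replicate wells show activity change below -50%, luminescence cut by over half; inconclusive means some wells, but at most half, below -50%; inactive means no replicate well below -50%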;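 further: luciferase reports HSF-1 transcriptional activity via heat shock element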
TWEAK Fn14 block: inhibitors of TWEAK-Fn14 signaling, primary screen, luciferase reporter cells, uHTS; TWEAK-stimulated Fn14 reporter cells, luciferase luminescence, 8 h; inhibition, % at 10 µM; AID 1159606, 2016; 360,000 tested, 2% active; in the data active means inhibition above about 50%
Of the large screens only hits and unclear results are named; the others gave an inactive call.

Cc1nccn1-c1ccc(NC(=O)[C@H]2O[C@@H](n3ccc(N)nc3=O)[C@H](O)[C@@H]2O)cc1	none (no result: HSF-1 act, EBV LMP1 NFkB, HSP90 refold inh, HSF1 inhib)
C=CCn1c(C)cc(C(=O)Cn2ncc(Cl)c(Cl)c2=O)c1C	HSF-1 act inconclusive
Cc1ccccc1OCc1nnc(SCC(=O)Nc2ccc3nc(SCC(=O)NC(C)(C)C)sc3c2)n1C	TWEAK Fn14 block 89 (no result: TROY NFkB inh)
COC(=O)c1ccc2nc(-c3ccco3)c(Cc3ccccc3C(F)(F)F)n2c1	none (no result: HSF-1 act, EBV LMP1 NFkB, HSP90 refold inh, HSF1 inhib)
COc1ccc(C(=O)NC(=S)Nc2ccc3c(c2)Cc2ccccc2-3)cc1	TROY NFkB inh 52
CCOc1ccc2nc(SCC(=O)Nc3ccc4c(c3)OCCO4)[nH]c2c1	none
Cc1ccnc(NC(c2ccsc2)c2ccc3ccc(C)nc3c2O)c1 (stereo not given)	HSF1 inhib -54.0
CN1CCN(c2ccc(NC(=O)c3sc4ccccc4c3Cl)cc2)CC1	TROY NFkB inh 60
CCCCn1c(CCC)nc([N+](=O)[O-])c1Sc1ccc(Cl)cn1	none
Cc1ccc(C(=O)Cn2nnc3ccccc32)cc1C	HSF-1 act 58
CC1(C(=O)NS(=O)(=O)c2ccc3ccccc3c2)CCN1C(=O)Cc1ccc(-c2ccccc2)cc1 (stereo not given)	none (no result: HSF-1 act, EBV LMP1 NFkB, HSP90 refold inh, HSF1 inhib)
CCN(CC)c1ccc(N2C(=O)CSC2=S)cc1	TWEAK Fn14 block 72
COc1ccc(-c2cncnc2-c2ccc(OC)cc2O)cc1	TWEAK Fn14 block 69
Cc1ccccc1C(=O)O/N=C1\CCS(=O)(=O)c2sccc21	HSF-1 act 74
C/C(CC(=O)Nc1ccc(N(C)C)cc1)=N\NC(=O)c1ccc(Cl)cc1	HSF-1 act 83
Cc1cc(C)c(C#N)c(Sc2nc(C)c([N+](=O)[O-])c(C)c2C#N)n1	TWEAK Fn14 block 82 (no result: HSF-1 act, EBV LMP1 NFkB, HSP90 refold inh, HSF1 inhib)
CCc1cc2c(=O)c(-c3ccc4c(c3)OCCO4)coc2cc1OC(=O)c1ccco1	none
NC(=S)N/N=C/c1ccccc1OCCSc1ccc(Cl)cc1	TWEAK Fn14 block 60.6
Cc1ccc(/C=C2/NC(=O)N(Cc3ccc(Br)cc3)C2=O)o1	HSF-1 act 59
CCc1ccc(C(=O)COC(=O)c2n[nH]c3ccccc23)cc1	HSF-1 act inconclusive, TWEAK Fn14 block 62
COc1cccc(CN(C)C(=O)CNC(=O)c2ccc(-c3ccccc3)cc2)c1OC	TWEAK Fn14 block 51
CCOCCCNC(=O)CN1C(=O)/C(=C\c2ccc(C)cc2)Sc2ccccc21	EBV LMP1 NFkB 69
CCn1c(C)nc2cc(C(=O)NNC(=O)c3ccc(C)cc3)ccc21	TROY NFkB inh 78, TWEAK Fn14 block 72 (no result: HSF-1 act, HSP90 refold inh, HSF1 inhib)
O=C(COC(=O)c1cc(=O)c2ccccc2o1)NCc1ccc(Cl)cc1	none (no result: HSF-1 act, HSP90 refold inh, HSF1 inhib)
CCCc1nc([N+](=O)[O-])c(S(=O)(=O)c2ccccc2)n1CC(C)C	TWEAK Fn14 block 83
CC(C)CC1C(=O)N(Cc2cn(Cc3ccco3)nn2)CCS(=O)(=O)N1Cc1ccc(-c2cccc(N(C)C)c2)cc1 (stereo not given)	none (no result: HSF-1 act, HSP90 refold inh, HSF1 inhib)
CCn1c(C)nc2cc(C(=O)NNC(=S)NC(=O)c3ccccc3)ccc21	HSF1 inhib -53
CS(=O)(=O)N(CC(=O)O)c1ccc(C23CC4CC(CC(C4)C2)C3)cc1	HSF1 inhib -65
N/C(Cc1ccc([N+](=O)[O-])cc1)=N\OC(=O)c1ccc2ccccc2c1	TROY NFkB inh 58.9
Cc1c(NC(=O)Nc2ccc([N+](=O)[O-])cc2)c(=O)n(-c2ccccc2)n1C	HSF-1 act 58
O=C(/C=C/c1ccccc1O)c1ccccc1	none (no result: HSF-1 act, HSP90 refold inh, HSF1 inhib)
CC1=C(C(=O)Nc2ccccc2)C(c2ccco2)C(C#N)=C(SCc2ccccc2)N1 (stereo not given)	none (no result: EBV LMP1 NFkB, TROY NFkB inh, TWEAK Fn14 block)
Cc1cccc(C)c1NC(=O)C1c2ccccc2OCC(=O)N1Cc1ccco1 (stereo not given)	none (no result: HSF-1 act, EBV LMP1 NFkB, HSP90 refold inh, HSF1 inhib)
Cc1c(/C=N/n2cnnc2)c2ccccc2n1CCOc1ccc(Cl)cc1	TROY NFkB inh 54
COc1cc(/C=N/NC(=O)CN2CCCCC2)ccc1OCc1ccc(Br)cc1	HSF-1 act 79
CCOC(=O)N1CCC(NC(=O)c2cccs2)CC1	HSF-1 act 67
COc1ccc(OC)c(NC(=O)C(=O)NCCC2=CCCCC2)c1	TWEAK Fn14 block 78
COc1ccc(CN(C)C(=O)[C@H]2O[C@@H](n3ccc(N)nc3=O)[C@H](O)[C@@H]2O)cc1OC	none (no result: HSF-1 act, EBV LMP1 NFkB, HSP90 refold inh, HSF1 inhib)
CCOC(=O)c1c(NC(=O)CSc2ncnc3ccccc23)sc(C(C)=O)c1C	HSF-1 act 78
Cc1ccc(OCC(=O)N/N=C\c2ccc(-c3cccc(C(=O)O)c3)o2)c(C)c1	none
CCOC(=O)CNc1c(-c2ccccc2)nc2ccc(Cl)cn12	none
CCOC(=O)C1CCCN(C(=O)/C=C/c2ccc(Cl)cc2)C1 (stereo not given)	none
CCSc1nsc(NC(=O)Nc2ccccc2F)n1	none
Cc1ccc2c(=O)n3c(nc2c1)C(Cc1ccc(O)cc1)NC(=O)c1cccnc1-3 (stereo not given)	none (no result: HSF-1 act, HSP90 refold inh, HSF1 inhib)
Cc1ccc(C(O)c2ncc(-c3cccc4ccccc34)[nH]2)cc1F (stereo not given)	none (no result: HSF-1 act, EBV LMP1 NFkB, HSP90 refold inh, HSF1 inhib)
O=C(c1ccc(Br)cc1)C(CN1CCOCC1)c1ccccc1 (stereo not given)	TWEAK Fn14 block 58
CCCN(CCC)S(=O)(=O)c1ccc(NC(=O)c2cc(C(=O)OC)cc([N+](=O)[O-])c2)cc1	HSF1 inhib -61.2
CCCOc1ccc(C(=O)Nc2ccccc2[N+](=O)[O-])cc1	HSF-1 act 59
O=C(Nc1ccc2c(c1)OCCO2)c1cc(F)c(F)cc1Cl	none
Cc1cccc(NC(=O)c2onc3c2CCCC3)n1	HSP90 refold inh 28, TROY NFkB inh 52, TWEAK Fn14 block 80
c1cncc(-c2ccc3ncnc(NCc4ccc5c(c4)OCO5)c3c2)c1	none (no result: HSF-1 act, HSP90 refold inh, HSF1 inhib)
CCn1c(NC(=S)Nc2ccccc2)nc2ccccc21	HSF1 inhib -60.2
Cc1cccc(/C=C/c2ccccc2)n1	none (no result: HSF-1 act, EBV LMP1 NFkB, HSP90 refold inh, HSF1 inhib)
O=C(Nc1ccn(Cc2ccccc2F)n1)c1ccc(COc2ccc(Br)cc2)cc1	TWEAK Fn14 block 51
CCCC(=O)NC(c1ccccc1Cl)c1ccc2cccnc2c1O (stereo not given)	EBV LMP1 NFkB 66
Cc1cc(-c2nnc(SCC(=O)Nc3ccccc3C(F)(F)F)o2)c(C)n1-c1ccccc1	TROY NFkB inh 70, HSF1 inhib -56, TWEAK Fn14 block 92
CCOC(=O)CNC(=O)CSc1nnc(C)c(=O)[nH]1	HSF1 inhib -81
COc1ccc(C(C)(NC(C)=O)c2nc(-c3cnc4ccccc4c3)cs2)cc1 (stereo not given)	none (no result: HSF-1 act, EBV LMP1 NFkB, HSP90 refold inh, HSF1 inhib)
